# The entries come from a sample that favours hits as a whole.
# KDM5B inhibitor: inhibitors of human KDM5B histone demethylase | Q9UGL1 | KDM5B demethylase, FDH-coupled NADH fluorescence (FDH is formaldehyde dehydrogenase) | Potency, µM (series often up to 57.7 µM), actives largely listed as inhibitors | 220,000 tested, 2.6% active; active = well fitted inhibition curve with a large enough effect; also: 0% is about no effect; nearly all actives have a fitted effect of over 70% in size
# Target sequence (Q9UGL1 whole entry, looked up): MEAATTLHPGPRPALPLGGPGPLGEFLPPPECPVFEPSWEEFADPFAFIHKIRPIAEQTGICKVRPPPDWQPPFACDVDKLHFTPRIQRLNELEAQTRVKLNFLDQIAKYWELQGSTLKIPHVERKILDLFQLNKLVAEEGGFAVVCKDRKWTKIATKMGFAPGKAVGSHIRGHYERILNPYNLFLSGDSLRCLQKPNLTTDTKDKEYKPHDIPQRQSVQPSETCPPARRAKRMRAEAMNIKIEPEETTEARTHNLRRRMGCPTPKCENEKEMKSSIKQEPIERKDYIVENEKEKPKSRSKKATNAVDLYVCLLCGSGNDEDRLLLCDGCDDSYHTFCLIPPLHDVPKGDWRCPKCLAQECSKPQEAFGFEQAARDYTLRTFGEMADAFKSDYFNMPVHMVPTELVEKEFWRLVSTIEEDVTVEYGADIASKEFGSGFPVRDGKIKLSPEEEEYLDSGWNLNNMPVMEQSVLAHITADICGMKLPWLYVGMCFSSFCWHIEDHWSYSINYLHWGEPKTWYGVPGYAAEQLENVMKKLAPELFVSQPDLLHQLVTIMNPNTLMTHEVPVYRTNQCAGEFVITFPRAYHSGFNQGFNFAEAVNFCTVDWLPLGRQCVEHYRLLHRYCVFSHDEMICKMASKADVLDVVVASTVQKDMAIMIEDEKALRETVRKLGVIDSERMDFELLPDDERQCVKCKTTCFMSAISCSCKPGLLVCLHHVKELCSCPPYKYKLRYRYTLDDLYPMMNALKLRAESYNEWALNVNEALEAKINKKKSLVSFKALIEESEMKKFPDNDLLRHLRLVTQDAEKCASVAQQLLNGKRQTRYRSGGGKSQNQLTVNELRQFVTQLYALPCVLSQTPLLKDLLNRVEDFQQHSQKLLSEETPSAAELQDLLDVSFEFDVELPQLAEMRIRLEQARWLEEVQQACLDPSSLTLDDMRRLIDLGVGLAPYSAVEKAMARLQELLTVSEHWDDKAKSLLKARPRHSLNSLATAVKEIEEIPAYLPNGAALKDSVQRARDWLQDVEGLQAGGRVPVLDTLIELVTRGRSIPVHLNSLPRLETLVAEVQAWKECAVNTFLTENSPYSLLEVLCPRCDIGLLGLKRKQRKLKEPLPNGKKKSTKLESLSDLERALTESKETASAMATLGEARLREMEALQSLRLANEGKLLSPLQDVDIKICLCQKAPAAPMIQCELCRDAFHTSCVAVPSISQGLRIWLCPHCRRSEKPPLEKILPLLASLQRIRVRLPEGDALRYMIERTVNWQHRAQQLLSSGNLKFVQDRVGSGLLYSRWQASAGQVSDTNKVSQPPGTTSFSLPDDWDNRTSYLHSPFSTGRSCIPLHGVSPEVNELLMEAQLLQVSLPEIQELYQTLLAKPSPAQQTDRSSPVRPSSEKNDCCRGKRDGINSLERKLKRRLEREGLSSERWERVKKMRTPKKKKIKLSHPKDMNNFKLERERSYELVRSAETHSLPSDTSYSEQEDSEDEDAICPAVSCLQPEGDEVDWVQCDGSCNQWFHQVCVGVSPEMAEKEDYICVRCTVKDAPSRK
#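 Compound dilutions met 200 nM (final) KDM5BΔAP for 10 min at room temperature before substrate addition. The substrate mix held 12.5 µM H3K4me3 with cofactors 25 µM α-ketoglutarate and 50 µM Fe²⁺. NADH signal gain over 30 min defined activity.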
# * marks the source's active call; other numbers are inactive results; i = inactive; + = active, no number; ! = not active in a repeat. Potency is read from the fitted curve at half-maximal effect.
SMILES,KDM5B inhibitor
COc1ccc(C(=O)N2CCC(C(=O)N(C)Cc3ccc(C)cc3)CC2)c2ccccc12,i
Fc1ccc(-c2noc([C@@H]3CCCN3Cc3ccc(Cl)cc3)n2)nc1,i
O=C1CCN(Cc2ccc(F)cc2F)CCCC(c2nc(-c3cccnc3)no2)CCN1 (configuration not stated),i
Cc1noc2c(-c3cccc(O)c3)cc(-c3cccs3)nc12,13µM*
C=CCNC(=O)C1CCCN(S(C)(=O)=O)CCC(=O)NCC1 (configuration not stated),i
COCC(=O)N(C1CCOCC1)C1CCN(Cc2cccnc2)CC1,i
CC(C)NC(=O)c1nc(-c2cccnc2)c2cnccn12,35µM*
Cc1nn2c(c1-c1ccnn1C(C)C)N(C(=O)COc1ccccc1C(N)=O)CCC2,i
c1cn(-c2ccc(-c3cscn3)cc2)c(-c2cc3n(n2)CCCNC3)n1,i
O=C(COC(=O)COc1ccccc1F)Nc1ccc(Cl)cn1,i
COc1cccc(C(=O)NCc2nnc3cc(-c4nc(C)no4)ccn23)c1,28µM*
COCCn1ncc(N2CCCC(CC(=O)N3CCN(c4ccccn4)CC3)C2)cc1=O (configuration not stated),i
CN1[C@@H](CCC(=O)N2CCCC2)CNC(=O)[C@@H]2[C@H]1CCN2Cc1nc2ccccc2n1C,i
CCCN1C(=O)C(CC(=O)N2CCOCC2)Sc2ncccc21 (configuration not stated),i
Cc1ccc(-n2nc(CO)c(C(=O)NCc3ccc4c(c3)OCO4)n2)cc1,i
CN(C)c1cc(=O)c2ccnc(-c3cccc(C(F)(F)F)c3)c2o1,i
Cc1ccc2c(c1)c(Cn1cnc(-c3ccccc3)c1-c1cnc[nH]1)nn2C,i
CC(=O)Nc1ccc(NC(=O)CCNc2c(-c3ccc(F)cc3)nc3cnccn23)cc1,28µM*
O=C(c1ccccn1)N1CCN(Cc2ccc(=O)n(CC3CC3)c2)CC1,16µM*
CC1(C(=O)NC2CC2)CCCc2cnc(Nc3cccnc3)nc21 (configuration not stated),i
CN1CCN(c2cc(=O)c3ccnc(-c4ccc([S+](C)(=O)[O-])cc4)c3o2)CC1,32µM*
COc1cc(F)ccc1-c1nccc2c(=O)cc(N3CCOCC3)oc12,35µM*
O=c1c2ccccc2ncn1Cc1ccccc1,i
Cc1ccccc1C(=O)Nc1ccnn1C1CCN(Cc2cccnc2)CC1,i
O=C(CCCc1cccs1)N1CCC2(CC1)[C@H](O)C[C@@H]2OCCO,i
SMILES,KDM5B inhibitor
O=C(NCc1ccc(Cl)cc1)c1cnc2sc(N3CCCCCC3)nn2c1=O,i
O=C(NCc1cccs1)C1CCCN(c2nc3ncccc3o2)C1 (configuration not stated),i
N#Cc1ccccc1-c1ccc(C=O)o1,i
Cc1cc(C(=O)NC2CCCc3ccccc32)cs1 (configuration not stated),i
COC(=O)c1ccc(Cl)c(NC(=O)CN(c2ccccc2)S(=O)(=O)N(C)C)c1,i
COC[C@@H]1CN(S(=O)(=O)c2ccccc2F)C[C@H]1c1ccncc1,i
COc1cccc2cc(S(=O)(=O)N3CCCCC3)c(=O)oc12,i
Cc1cc(NC(=O)N2CCCC(Cn3c(C)nc4cccnc43)C2)ccc1Br (configuration not stated),i
Cc1ccccc1-n1nnnc1SCC(=O)c1ccc(Br)s1,i
O=c1[nH]c(=O)n(CC2CCCO2)c2nccc(-c3ccc(-c4ccccc4)cc3)c12 (configuration not stated),i
Cc1nn2c(c1-c1ccccc1Oc1ccccc1)N(C(=O)c1cccc(C#N)c1)CCC2,i
O=C(O)c1ccc(F)c(F)c1F,i
CNC(=O)[C@@H]1C[C@@H](n2cc(CNC(=O)Nc3cc(C)ccc3C)nn2)CN1,i
NC(=O)Cn1ccc2cc(OCC3CCN(C(=O)CCc4ccccc4)CC3)cnc21,32µM*
OC[C@@H](O)CNc1nccc(C2(c3ccccc3Cl)CCNCC2)n1,i
CCC(=C/c1ccccc1)/C=N/O,i
Cc1nc(-c2c3n(c(=O)n(CC(=O)NCCCc4ccccc4)c2=O)CCCC3)no1,i
Cc1cc(C(=O)N[C@@H]2C[C@H](COc3ccc(S(C)(=O)=O)cc3)[C@@H](O)[C@H]2O)nn1C,i
CCc1nc2c(c(-c3ccc(Cl)cc3)n1)CN(Cc1ccc(N(C)C)cc1)CC2,i
COc1ccccc1CN1C[C@@H]2C(=O)N(CCCN3CCCC3=O)C(=O)[C@@H]2C1,i
Cc1cccc(N2CCN(C(=O)C3c4ccccc4CC(=O)N3C)CC2)c1C (configuration not stated),i
COc1cccc(-n2cnnc2SC(C)C(=O)Nc2ccc(N3CCOCC3)cc2)c1 (configuration not stated),i
COc1ccc(C(=O)N2CCC3(CC2)C(=O)Nc2ccccc23)cc1,i
O=c1c2c(CO)c(-c3ccc(F)cc3)nn2ccn1Cc1cccc(C(F)(F)F)c1,i
CCOc1ccccc1CN1CCNC(=O)C1CC(=O)N(C)Cc1cnccn1 (configuration not stated),i
SMILES,KDM5B inhibitor
Fc1ccc(CN2CCn3c(nnc3C3CCCNC3)C2)cc1 (configuration not stated),25µM*!
COc1ccc(-n2c(=O)c3c(n2Cc2ccccc2)CN(C(=O)c2ccnn2C)CC3)cc1,i
Cc1noc(C)c1S(=O)(=O)N1CCCC(Cc2noc(-c3cccnc3)n2)C1 (configuration not stated),i
COc1ccc2cc(C3CN(Cc4nc(C(N)=O)no4)CCO3)ccc2c1 (configuration not stated),18µM*
CCCNC(=S)Nc1cccc(F)c1,i
O=C(c1ccc2cc[nH]c2c1)N1CCCC(c2nn[nH]n2)C1 (configuration not stated),22µM*
CCOC(=O)c1cnc(N2CC3CCC(C2)N3CC(F)(F)F)s1,i
O=C(c1cccc(Cl)c1)N1C[C@@H](CO)[C@H](c2ccccn2)C1,i
CCN1C(=O)C2(C(C(=O)c3ccc(C)o3)=C(O)C(=O)N2CCN2CCOCC2)c2ccccc21 (configuration not stated),i
Cc1cnc(C(=O)NCc2cccs2)cn1,i
NC1=NC(c2ccc(O)cc2)n2c(nc3ccccc32)N1 (configuration not stated),i
O=S(=O)(Nc1nc2ccccc2nc1Nc1ccccc1Br)c1cccs1,i
O=C(/C=C/c1ccccc1)NNC(=S)NCc1ccccc1,i
CCC(=O)N1CCN(c2nc3c(s2)CC(C(=O)NCc2ccc(C)o2)CC3)CC1 (configuration not stated),25µM*
CCNc1ccc(S(=O)(=O)N2CCOCC2)cc1NC(=O)Cc1c[nH]c2ccccc12,i
CCOc1ccc(-c2nc(CNC(=O)Nc3ccc(Cl)cc3)c(C)o2)cc1,i
